Assay results from PubChem BioAssay (NCI).
About 83,000 compounds went through this panel and 20% of them were active in at least one assay; those are over-represented in the sample as a whole.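 48-hour exposure, single concentration, 96-well plates; percent growth endpoint where 0 means no net growth. Active: below 10.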 A number with no mark means an inactive call. Activity calls are given as the source filed them.

How the values were obtained:
Assay in all cases: NCI-60 one-dose screen, 48 h (100 = growth as untreated, 0 = no growth, -100 = all killed)
[1] = test system: NCI-H23 lung; settings: 10 µM unless noted
[2] = test system: NCI-H226 lung; settings: 10 µM unless noted
[3] = test system: NCI-H322M lung; settings: 10 µM unless noted
[4] = test system: HOP-62 NSCLC; settings: 10 µM unless noted
[5] = test system: NCI-H460 lung; settings: 10 µM unless noted
[6] = test system: HOP-92 NSCLC; settings: 10 µM unless noted
[7] = test system: NCI-H522 lung; settings: 10 µM unless noted
[8] = test system: A549/ATCC NSCLC; settings: 10 µM unless noted
[9] = test system: 786-0 renal; settings: 10 µM unless noted
[10] = test system: COLO 205 colon; settings: 10 µM unless noted
[11] = test system: DU-145 prostate; settings: 10 µM unless noted
[12] = test system: MALME-3M melanoma; settings: 10 µM unless noted
[13] = test system: MDA-MB-231 breast; settings: 10 µM unless noted
[14] = test system: RXF 393 renal; settings: 10 µM unless noted
[15] = test system: SF-268 CNS; settings: 10 µM unless noted
[16] = test system: SF-295 CNS; settings: 10 µM unless noted
[17] = test system: SF-539 CNS; settings: 10 µM unless noted
[18] = test system: M14 melanoma; settings: 10 µM unless noted
[19] = test system: UACC-257 melanoma; settings: 10 µM

Compound | growth [1] | growth [2] | growth [3] | growth [4] | growth [5] | growth [6] | growth [7] | growth [8] | growth [9] | growth [10] | growth [11] | growth [12] | growth [13] | growth [14] | growth [15] | growth [16] | growth [17] | growth [18] | growth [19]
COc1cc2c3c(n(CCCN4CCCCC4)c(=O)c2cc1OC)-c1cc2c(cc1C3=O)OCO2 | -91.9% (active) | -61.6% (active) | -96.4% (active) | -71.4% (active) | -84.7% (active) | -77.4% (active) | -80.2% (active) | -58.4% (active) | -55.9% (active) | -88.8% (active) | -92.2% (active) | -78.5% (active) | -77.1% (active) | -73.9% (active) | -55.5% (active) | -75.6% (active) | -89.3% (active) | -89.5% (active) | –
CS(=O)c1nccc(-c2c(-c3ccc(F)c(OCc4ccc(F)cc4)c3)nc3sccn23)n1 (stereo not given) | 61.6% | 95.3% | 62.7% | 100% | 35.6% | 16.9% | -51.8% (active) | 102% | 100% | 100% | -9.49% (active) | 92.3% | 67.8% | 87.6% | 100% | 97.8% | 88.4% | 81.6% | -24.6% (active)
COc1ccc([C@@H]2[C@@H](O)C(=O)N2c2cc(OC)c(OC)c(OC)c2)cc1 | 25.6% | -7.75% (active) | 43.1% | 22.7% | 3.07% (active) | -1.78% (active) | -21.2% (active) | 23.3% | 19.2% | -78.7% (active) | 12.7% | 49.9% | 30.4% | 24% | 46.9% | 19.8% | -7.72% (active) | 12.5% | –
COc1ccc(-c2oc3cc(O)cc(O)c3c(=O)c2OC)cc1O | 25.7% | 73.6% | 41.2% | 29.1% | 8.84% (active) | 41.2% | -21% (active) | 38% | 38.8% | 91.4% | 15.7% | 68.8% | 32.7% | -29.9% (active) | 45.2% | -24.1% (active) | -34.6% (active) | 28.3% | 78.8%
CCOC(=O)CC(=O)CSC1=NC2C(NN1)N(C)C(=O)N2C (stereo not given) | 75.5% | 100% | 103% | 107% | 105% | 88.7% | 72.8% | 102% | 103% | 108% | 90.2% | 61.6% | 75.3% | 105% | 99.4% | 102% | 91.5% | 81.3% | –
CS(=O)(=O)c1ccc2c(c1)c1c(n2S(=O)(=O)c2ccc(Cl)cc2)CCCC1 | 36.3% | 53.6% | 49.1% | 38.5% | 9.54% (active) | 32.7% | -44.5% (active) | 48.7% | 40.4% | -36.3% (active) | 22.9% | 54.5% | 29.8% | -0.699% (active) | 63.3% | 21% | 2.97% (active) | 26.3% | 60.6%
CCNCCCn1c2c(c3cc(OC)c(OC)cc3c1=O)C(=O)c1cc(OC)cnc1-2 | 21.1% | 17.7% | 33.2% | -12.2% (active) | 0.566% (active) | 31.1% | 13.4% | 34.4% | -3.55% (active) | 13.4% | 19.6% | 62.9% | 16.3% | 13.6% | 39.5% | 14.8% | -7.15% (active) | 13.9% | –
C=C1C(=O)O[C@@H]2C[C@@H](C)[C@H](OC)CC(=O)[C@](C)(OC(C)=O)C[C@H](OC(=O)/C(C)=C\C)[C@@H]12 | 70% | 96.4% | 95.1% | 89.5% | 101% | 85.1% | -67.8% (active) | 100% | 93% | -7.69% (active) | 78.3% | 40.2% | 36.7% | 58.7% | 93.1% | 91.6% | 71.4% | 88.8% | 77.1%
CS(=O)c1nccc(-c2c(-c3ccc(F)c(OCCc4ccccc4)c3)nc3sccn23)n1 (stereo not given) | 86.1% | 102% | 76.7% | 98.2% | 57.3% | 77% | -79.1% (active) | 109% | 104% | 80.7% | 4.08% (active) | 87.5% | 84.7% | 98.5% | 101% | 101% | 95.9% | 76% | 28.5%
C=C1C(=O)O[C@@H]2/C=C(/C)C3=CC(=O)[C@@](C)(C[C@H](OC(=O)/C(C)=C\C)[C@@H]12)O3 | 6.39% (active) | 34.5% | 89.1% | 82.4% | 27.2% | -11.8% (active) | -82.3% (active) | 72.6% | -56.5% (active) | -52.1% (active) | 8.26% (active) | -22.9% (active) | -16.8% (active) | -65% (active) | 30.2% | 55.9% | -19.4% (active) | -27.6% (active) | -36.2% (active)
CC1OC(O[C@@H]2[C@H](O)C(CO)OC(O[C@H]3COC(O[C@H]4CC[C@]5(C)[C@H]6CC[C@]78OC[C@@]9(CC[C@](C)(C=O)C[C@H]97)C(=O)C[C@@]8(C)[C@]6(C)CC[C@H]5C4(C)C)[C@@H](O)[C@@H]3O)[C@H]2OC2OC[C@@H](O)[C@@H](O)[C@@H]2O)[C@@H](O)[C@@H](O)[C@H]1O (stereo not given in full) | 94.8% | 82.7% | 93.3% | 75.2% | 98.5% | 79.5% | 87.1% | 90.6% | 95.5% | 92.6% | 108% | 98.2% | 79.7% | 87.4% | 95.9% | 89.9% | 99.8% | 96.9% | 95.3%
N#Cc1ccc(S(=O)(=O)Nc2ccc(-c3cnc(N)[nH]3)cc2)cc1 | 99.1% | 96.4% | 97.4% | 105% | 103% | 100% | 94% | 98.4% | 100% | 105% | 107% | 98% | 100% | 102% | 105% | 96.9% | 98.7% | 99.9% | 98.2%
CS(=O)(=O)c1nccc(-c2c(-c3ccc(F)c(OCCc4ccccc4)c3)nc3sccn23)n1 | 100% | 89.2% | -26.9% (active) | 103% | 28.8% | 50.1% | -12.5% (active) | 99% | 98.2% | 112% | -87.9% (active) | 119% | 89.4% | 99.1% | 98.7% | 97.2% | 93% | 83.2% | -16.4% (active)
C=CCn1c(SCC(=O)Nc2cccc(C(=O)/C=C/c3ccc(Cl)cc3)c2)nc2ccccc2c1=O | 92.3% | 102% | 95.6% | 113% | 95.4% | 88.7% | 81.8% | 85.7% | 98.2% | 112% | 95.1% | 95.6% | 81.3% | 87% | 87.3% | 94.7% | 85.9% | 87.8% | 102%
COCCOc1ccc(-c2csc(NC(C)=O)n2)cc1NS(=O)(=O)c1cccc2c(N(C)C)cccc12 | 104% | 84.9% | 92.6% | 102% | 100% | 58.6% | 85.2% | 98.3% | 95.8% | 94.5% | 98.3% | 83.9% | 80.2% | 91.7% | 96.2% | 95.9% | 90.9% | 94% | –
